PP5 inh: inhibitors of human protein phosphatase 5 (PP5); P53041; purified PP5c, OMFP substrate fluorescence; inhibition, % at 6.7 µM; 320,000 compounds, 0.18% hits; AID 1987;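 active means inhibition above the campaign's mean inhibition across all tested compounds plus 3 SD, cut at about 9.5% in these data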
Target sequence (P53041 whole entry, looked up): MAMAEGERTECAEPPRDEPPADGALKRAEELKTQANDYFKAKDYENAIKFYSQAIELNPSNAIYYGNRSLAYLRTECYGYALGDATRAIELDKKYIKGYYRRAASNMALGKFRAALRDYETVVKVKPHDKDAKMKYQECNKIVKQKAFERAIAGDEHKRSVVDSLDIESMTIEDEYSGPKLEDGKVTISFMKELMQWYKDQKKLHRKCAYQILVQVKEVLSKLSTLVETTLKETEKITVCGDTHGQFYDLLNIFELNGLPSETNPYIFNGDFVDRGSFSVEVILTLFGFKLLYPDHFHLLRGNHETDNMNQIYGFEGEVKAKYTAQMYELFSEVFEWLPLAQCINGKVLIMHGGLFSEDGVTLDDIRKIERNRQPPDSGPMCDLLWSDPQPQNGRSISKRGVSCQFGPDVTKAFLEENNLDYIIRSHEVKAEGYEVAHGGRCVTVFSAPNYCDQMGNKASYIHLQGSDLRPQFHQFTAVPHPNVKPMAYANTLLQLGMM
Beta apoptosis: beta cell apoptosis inhibition | AID 435005 | INS-1E cytokine-induced death, ATP luminescence, 48 h; percent of positive-control rescue, neutral wells zero | 300,000 compounds, 0.8% hits | protection from apoptosis, % (concentration not given with the values);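 active means Every replicate reaches about 75%, or at least half do and their mean reaches it too, limit read from the data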;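 further: higher means more ATP so stronger rescue from cytokine killing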
CSC inhib: blocks cancer stem cells; 300,000 compounds, 1.1% hits; cancer stem cell-like cells viability, luminescence; AID 2717; inhibition, % at 7.5 µM; in the data active means inhibition above about 75%; tested in HMLE shEcad cells
PP1 inh: blocks human PP1-alpha phosphatase, a PP5 counter-screen. 320,000 compounds, 0.9% hits. purified PP1alpha, OMFP fluorescence. P62136. inhibition, % at 6.7 µM;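 active means inhibition above the mean inhibition of all tested compounds plus 3 SD, computed separately for each screening campaign, cut at about 15% in these data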
SKKanGAS inh: SKKanGAS growth inhibition; S. pyogenes SKKanGAS, kanamycin growth, BacTiter-Glo, 6 h; inhibition, % at 7.5 µM; 300,000 compounds, 1.3% hits;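 active means mean replicate score, as percent of positive control median, at least 50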;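 further: strain carries kanamycin resistance gene driven by streptokinase promoter and grows in 40 µg/ml kanamycin; loss of luminescence reflects streptokinase promoter inhibition or plain growth inhibition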
Numbers stand for hits; n = inactive; u = inconclusive; x = not tested or not shown. This is a sample that favours compounds with a hit; in the whole collection about 3.1% have one here.

SMILES	PP5 inh	Beta apoptosis	CSC inhib	PP1 inh	SKKanGAS inh
O=C(CN1CCCCC1)NCC1(c2ccccc2)CCCC1	n	n	n	n	n
CN1c2ccsc2/C(=N/Nc2ccccc2)CS1(=O)=O	n	n	n	n	59.7
COc1ccc(NC(C)C(=O)N/N=C/c2c(O)ccc3ccccc23)cc1 (stereo not given)	x	n	n	x	96.8
C/C=C(\C)C(=O)N1CC2(CC(c3cccc(NC(=O)COc4ccc(Cl)cc4)c3)=NO2)C[C@@H]1C(N)=O (stereo not given in full)	n	n	n	n	n
Clc1ccc(SCc2csc(N3CCOCC3)n2)cc1	n	n	n	n	n
O=C(Nc1cccc(C(F)(F)F)c1)C(=O)N1CCCCC1	n	x	n	n	n
Cc1ccc(S(=O)(=O)Nc2cccc(-c3ccc(N4CCCCCC4)nn3)c2)cc1C	n	n	n	17	n
CC(C)(C)c1ccc(Oc2ccc(NC(=O)c3cccs3)cn2)cc1	n	n	84	n	n
O=S(=O)(NCc1ccncc1)c1ccc(S(=O)(=O)NCC2CCCO2)cc1 (stereo not given)	n	n	140.1	n	n
Cc1cccc(C2(c3cccc(C)c3)OC(=O)c3ccccc32)c1	n	124	n	n	n
CCC(C)[C@H]1CNCCN1CCc1cc(C(F)(F)F)cc(C(F)(F)F)c1 (stereo not given in full)	n	n	n	n	n
COc1cccc(CNC(=O)CN2C(=O)c3ccccc3S2(=O)=O)c1	n	n	n	n	n
Nc1c(C(=O)Nc2ccc(Br)cc2)sc2nc(-c3ccco3)ccc12	n	n	n	16	n
Cc1ccc(-c2csc(/C(C#N)=C/Nc3ccc4c(c3)OCCO4)n2)cc1	n	n	n	n	n
Cc1ccc2[nH]c(=O)c(C3C(C#N)=C(N)Oc4c3ccc3cccnc43)cc2c1 (stereo not given)	n	91	n	n	n
O=C(NC(=S)Nc1ccc(N2CCOCC2)c(Cl)c1)c1cncc(Br)c1	n	n	n	n	71
CC(Sc1nnc2c(n1)[nH]c1ccccc12)C(=O)N(C)C1CCCCC1 (stereo not given)	n	100	n	n	n
O=C(Nc1nnc(-c2ccncc2)o1)c1ccc(Br)s1	n	n	n	n	53
COc1ccc(NS(=O)(=O)c2ccc3nc(COc4cccc5ccccc45)[nH]c3c2)cc1	n	n	80	n	71
COc1ccc(NC(=O)/C(Cl)=C(/Cl)S(=O)Cc2ccccc2)cn1 (stereo not given)	n	103.7	x	n	n
CCc1ccc(/C=C/c2c([N+](=O)[O-])c(=O)n(C)c(=O)n2C)cc1	n	n	n	n	50
COC(=O)c1c(NC(=O)/C=C/c2ccc3c(c2)OCO3)sc(C)c1C	n	n	103	n	n
C=CCn1c(SCC(=O)Nc2ccc(Br)cc2)nc(O)c(CC)c1=O	n	n	n	n	n
CCCCCc1ccc(OCCOCCn2c[n+](C)c3ccccc32)c(CCCCC)c1	x	x	x	x	84
Cc1c(C(=O)N/N=C/c2c(O)ccc3ccccc23)nnn1-c1nonc1N	n	85.7	x	n	u
SMILES	PP5 inh	Beta apoptosis	CSC inhib	PP1 inh	SKKanGAS inh
CN(C)S(=O)(=O)c1cccc(NC(=O)c2ccc(COc3ccccc3)cc2)c1	n	n	n	n	n
O=c1c2ccccc2c(C=Nc2ccc(O)cc2)c(O)n1Cc1ccccc1	n	n	n	n	67
CS(=O)(=O)n1nc(-c2ccc(Cl)cc2)nc1N	n	n	n	n	n
CC(=O)Nc1ccc(Oc2nc(-c3ccccn3)nc3ccccc23)cc1	n	n	n	n	n
O=C(Nc1ncccc1O)c1ccc(OCC2CCCO2)cc1 (stereo not given)	n	n	x	n	n
O=c1[nH]c(CNCc2cccnc2)nc2ccccc12	n	n	n	n	n
Cc1ccc(N(CC(=O)Nc2cc(C)cc(C)c2)S(=O)(=O)c2c(C)noc2C)cc1	n	102	n	n	n
COc1ccc(/C=C/c2ccc3cccc(O)c3n2)cc1Br	n	n	n	17	93
CNc1nc(C)nc(-n2nc(C)cc2C)n1	n	n	n	n	n
CCOC(=O)c1ccc(NC(=O)c2sc3nc4n(c(=O)c3c2C)CCC4)cc1	n	x	n	n	62
COc1ccccc1-c1sc2cc3c(cc2c1C#Cc1cncn1C)OCO3	x	n	138	x	x
COc1ccc2nc(NC(=O)c3ccc([N+](=O)[O-])o3)sc2c1	n	x	75	n	n
COc1ccc(OC)c(-c2csc(NC(=O)Cc3ccc(F)cc3)n2)c1	n	x	n	n	n
Nc1c(Cl)cc(-c2csc(N3CCCC3c3nc4cc(Cl)c(N5CCCCC5)cc4n3CCCO)n2)cc1Cl (stereo not given)	n	n	n	17	n
CC1(C)CC(N2CCN(c3ccccc3)CC2)=CC(=[N+]2CCCC2)C1	n	97	n	n	n
O=C(O)C1C2C=CC(C2)C1C(=O)Nc1cccc(F)c1 (stereo not given)	n	n	n	n	n
O=C(Nc1ccc2c(c1)N(S(=O)(=O)c1cccs1)CCC2)c1c(F)cccc1Cl	n	n	x	n	51
NS(=O)(=O)c1cccc(NC(=O)CC(NC(=O)c2ccccc2Cl)c2ccccc2)c1 (stereo not given)	n	n	n	n	n
Cc1ccc2c(c1)S/C(=C/c1ccc[n+](C)c1)N2CCO	n	95	n	n	n
C(=N\Nc1nncc2ccccc12)/c1ccccn1	n	98	n	n	n
Cc1cc(NC(=O)c2nn(C)c(C)c2Br)no1	n	n	n	n	n
COc1cc(-c2noc(C)c2/C=C/c2ccc(OC(C)=O)cc2)cc(OC)c1OC	n	n	109	n	n
CC(=O)Nc1ccc(SCCC2CCCCN2C)cc1 (stereo not given)	n	n	n	n	n
N#CCCCSc1nnc(CSc2nc3ccccc3s2)n1-c1ccccc1	n	n	n	n	n
Nc1nnnn1/N=C/C(Br)=C/c1ccccc1	n	n	122	n	n
SMILES	PP5 inh	Beta apoptosis	CSC inhib	PP1 inh	SKKanGAS inh
COc1ccc(N(CC(=O)Nc2ccc(C)cc2)S(=O)(=O)c2c(C)noc2C)cc1	n	n	n	n	n
COc1ccc(N2CCN(C(=S)NC(=O)c3cccs3)CC2)c([N+](=O)[O-])c1	n	n	n	n	52
S=c1[nH]nc(-c2cc(-c3ccccc3)n[nH]2)n1/N=C/c1cccc(Cl)c1	n	n	n	n	60
Nc1nc(-c2ccccc2)c(-c2ccc([N+](=O)[O-])cc2)s1	n	93	n	n	n
C#Cc1ccc([C@@H]2C=C(C(=O)N3CCN(Cc4ccccc4)CC3)O[C@H](OCCCCO)C2)cc1	n	124	n	n	n
COc1ccc(OC)c(-c2cc(C3CCN(c4cc(Cl)nc(N)n4)CC3)[nH]n2)c1	n	n	n	n	n
O=C(Nc1ccc(N2CCOCC2)c(Cl)c1)c1cccnc1	n	x	n	n	n
Cc1ccc(S(=O)(=O)NCC(c2ccc3c(c2)OCO3)N2CCN(c3ccccc3)CC2)cc1 (stereo not given)	n	x	n	n	n
CC(=O)c1ccc(N2CCN(C(=O)CN3C(=O)NC4(CCCCC4)C3=O)CC2)c(F)c1	n	n	n	n	x
O=C(COC(=O)CNC(=O)c1ccc(Cl)cc1Cl)NC1CCCCC1	x	n	n	x	n
CCOC(=O)c1c(C)oc2c1C(=O)c1ccccc1C2=O	n	84	85	n	x
O=C(C1=C[C@H](c2ccc(C(F)(F)F)cc2)C[C@H](OCCCCO)O1)N1CCN(Cc2ccccc2)CC1	n	n	n	n	n
O=S(=O)(c1cccs1)N1CCN(CCOc2ccc(Cl)cc2)CC1	n	n	n	n	x
O=C(N/N=C/c1ccccn1)c1cc(-c2ccccc2Cl)n[nH]1	n	n	n	n	n

From PubChem
